From PubChem BioAssay AID504909 (Southern Research Specialized Biocontainment Screening …, 2011)
Measured potencies and affinities stand elsewhere. Active and inactive are the calls of the source. The rule behind the calls is not given here.

Assay: Vero cell cytotoxicity, dose response, cytotoxicity control for M. tuberculosis growth inhibitor project, Vero cells, purified and synthesized compounds, set 5 (AID 504909)
Details: series mostly up to 100 µM; viability: at the top concentration

| SMILES | viability |
| --- | --- |
| CCOC1OC(=O)C(Cl)=C1Nc1ccccc1C (stereo not drawn) | 103% (inactive) |
| CNC(=O)CSc1nc2ccccc2c(=O)[nH]1 | 92.2% (inactive) |
| CCOC(=O)CSc1nc(C)c(C)c(=O)[nH]1 | 98.6% (inactive) |
| O=C(CSc1nccc(=O)[nH]1)NC1CCCCC1 | 94.8% (inactive) |
| O=c1[nH]c(=S)[nH]c2ccccc12 | 81.5% (inactive) |
| Cc1nc(SCC(=O)NC2CCCC2)[nH]c(=O)c1C | 91.4% (inactive) |
| CCC(Sc1nc2ccccc2c(=O)[nH]1)C(=O)Nc1cccc(OC)c1 (stereo not drawn) | 91.9% (inactive) |
| COc1ccc(NC(=O)CSc2nc3ccccc3c(=O)[nH]2)cc1 | 89.5% (inactive) |
